Screening results from PubChem.
Chronic BCR inh: qHTS Assay to Find Inhibitors of Chronic Active B-Cell Receptor Signaling | 340,000 compounds, 0.05% hits | Potency, µM (highest dose often 46.1 µM), inactives show top-dose activity change, negative = inhibition, actives largely listed as inhibitors | AID 493014, 2011 | ABC-DLBCL IkBa-CBG/CBR reporter, luminescence ratio, 4 h; active means well fitted inhibition curve with a large enough effect in the signal ratio, with a control signal flat, not every such curve was filed as active; inconclusive means small, poorly fitted or top-dose-only effect, or effect the other way, or a change in a side signal; the % refers to the signal ratio;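 further: potency means the concentration at half of the fitted maximal effect; plate controls were basal doxycycline-induced cells for no effect and cells given 10 µM MG132 for full effect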
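TMD8 ABC-DLBCL cells carrying doxycycline-inducible green luciferase fused to IkappaBalpha plus unfused red luciferase were exposed to compounds (up to 46 uM) for 4 hrs at 37C. Activity came from the overlap-corrected green/red luminescence ratio.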
SW480 rereplic: A quantitative high throughput screen for small molecules that induce DNA re-replication in SW480 colon adenocarcinoma cells; 340,000 compounds, 1.8% hits; Potency, µM (top dose mostly 46.1 µM), without a hit: top-dose re-replication activation, actives largely listed as activators; SW480 DNA re-replication, Hoechst DNA content imaging, 48 h; AID 624297, 2012; further: potency means the concentration at half of the fitted maximal effect; % of control where 0% means no effect; nearly all actives have a fitted effect of over 55% in size
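First, 250 cells per well were seeded. Next, compound or vehicle (23 nL) was pinned in, plates sat 48 hr at 37 C. Finally Hoechst was added for 40 min before fluorescence scanning.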
DT40 TDP1 no CPT: qHTS for Inhibitors of human tyrosyl-DNA phosphodiesterase 1 (TDP1): qHTS in cells in absence of CPT. DT40 Tdp1-/- hTDP1 cells, no CPT, ATP luminescence, 48 h. Potency, µM (highest dose often 46.2 µM), for inactives: top-dose activity change, negative = growth inhibition, actives largely listed as inhibitors. 420,000 compounds, 15% hits; further: potency means the concentration at half of the fitted maximal effect; on the % scale 0 is the no-effect control and ±100 the full control effect; nearly all actives have a fitted effect of over 55% in size
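Camptothecin absent (DMSO only). Human TDP1-complemented DT40 knockout cells, 400 cells/well, 37 °C for minimum 48 hr; ATP measured via CellTiter-Glo, 30 min dark incubation, luminescence.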
MCF10A rerep: A quantitative high throughput screen for small molecules that induce DNA re-replication in MCF 10a normal breast cells; MCF 10A DNA re-replication, Hoechst nuclear intensity, 48 h; Potency, µM (doses to about 46.1 µM), inactives show at the highest dose activity, positive = re-replication, hits mostly activators; 350,000 compounds, 2.9% hits; further: potency means the concentration at half of the fitted maximal effect; % of control where 0% means no effect; nearly all actives have a fitted effect of over 50% in size
IL-1B inflam inh: qHTS for Inhibitors of Inflammasome Signaling: IL-1-beta AlphaLISA Primary Screen; THP-1 LPS/ATP IL-1B secretion, AlphaLISA, 16 h; hits give low values; activity change, % at 57.5 µM; 360,000 compounds, 4.7% hits; AID 743279, 2014; in the data active means activity change below about -50%; inconclusive means mostly about -30% to -49%; further: on the % scale 0 is the no-effect control and ±100 the full control effect
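THP-1 cells pretreated 1 hr with compounds (up to 57.5 uM final), then stimulated with LPS (250 ng/mL final) plus ATP (1.25 mM final); secreted IL-1B measured by AlphaLISA after 16 hr, decreased signal indicating inhibition.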
DT40 TDP1 CPT: qHTS for Inhibitors of human tyrosyl-DNA phosphodiesterase 1 (TDP1): qHTS in cells in presence of CPT; Potency, µM (highest dose often 46.2 µM), inactives show top-dose activity change, negative = growth inhibition, hits mostly inhibitors; 420,000 compounds, 12% hits; chicken DT40 Tdp1-/-;hTDP1 cells + 20 nM CPT, ATP luminescence, 48 h; further: potency means the concentration at half of the fitted maximal effect; on the % scale 0 is the no-effect control and ±100 the full control effect; nearly all actives have a fitted effect of over 55% in size
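Cell growth measured by CellTiter-Glo luminescence after a minimum 48 h, 37 C compound exposure with 20 nM CPT in Tdp1-knockout DT40 cells stably expressing hTDP1, seeded 400/well; qHTS titration format.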
* hit, by the source's call; ? = inconclusive; nt = no result given; ! = not active in a repeat; [ ] = dose if it differs, or a comment. In the library only some 19% were active in any assay of this set; here they are far more common. Unless noted, the call rests on the fitted dose curve; in most records, active means well fitted curve in the direction sought with a large enough effect; inconclusive means small, poorly fitted or top-dose-only effect, or another doubt; inactive means no such curve, though single readings can be large; an effect the other way counts as inactive or inconclusive.

SMILES	Chronic BCR inh	SW480 rereplic	DT40 TDP1 no CPT	MCF10A rerep	IL-1B inflam inh	DT40 TDP1 CPT
CCCCC(=O)Nc1ccc(C(=O)c2ccccc2)cc1	?	-6%	?	6%	-60*	-19%
Cc1ncc(N=Nc2ccc(F)cc2)c(-c2ccc(Cl)cc2)n1	-8%	-5%	2%	0%	-2	9%
Cc1cccc(NC(=O)Cn2c(=O)n(CCc3ccccc3)c(=O)c3sc4ccccc4c32)c1	nt	nt	23µM*	nt	nt	16µM*
CN(C)c1ncc2nc(-c3cccs3)c(=O)n(C)c2n1	nt	nt	18%	nt	nt	-2%
CC(=O)Nc1ccc(NC(=O)COc2cccc3ccccc23)cc1	nt	nt	8.2µM*	nt	-3	9.2µM*
CCOP(=O)(OCC)C(NC(=O)Nc1ccc(Cl)cc1)c1ccccc1 (configuration not stated)	8%	0%	-29%	-2%	6	-6%
COC(=O)c1ccc(COC(=O)CNC(=O)CNC(=O)c2ccc(OC)cc2)cc1	nt	-143%	?	4%	-67*	13%
Cc1ccc(C(=O)CSc2nnc(-c3ccccc3)n2-c2ccccc2)o1	10%	3%	10µM*	?	-6	11µM*
COc1cccc2c(=O)c3c(oc12)CCCC3	nt	nt	-19%	nt	-25	-6%
CN(CC(=O)NCc1ccccc1Cl)S(=O)(=O)c1ccc2c(c1)n(C)c(=O)c(=O)n2C	-3%	-16%	24%	0%	-2	2%
CC(C)(C)c1csc(NNC(=O)c2ccc(Cl)cc2)n1	?	?	?	?	95	?
Cc1ccc(N(CC(=O)N2CCc3ccccc32)S(=O)(=O)c2cccs2)cc1	7%	1%	18µM*	-2%	-14	?
CCCCNC(=O)CSC1=Nc2ccccc2C2=NC(CCC(=O)NCc3ccccc3OC)C(=O)N12 (configuration not stated)	-1%	nt	?	nt	nt	?
COc1ccc(S(=O)(=O)N2CCCCCC2)cc1C(=O)N(C)CC(=O)Nc1ccccc1Cl	-8%	-9%	21µM*	9%	-12	?
CC(C)(C)OC(=O)NCCCCCNC(=O)c1[nH]cnc1C(=O)Nc1cc(Br)ccc1F	nt	nt	5.8µM*	nt	-14	12µM*
CC(C)C(c1nnnn1Cc1ccc(F)cc1)N1CCN(C(=O)c2ccco2)CC1 (configuration not stated)	5%	-3%	16µM*	7%	8	?
CC1=Nc2cc(C(=O)NCCc3ccc(Cl)cc3)ccc2Sc2ccc(C)cc21	nt	nt	6.5µM*	nt	nt	6.5µM*
COc1ccc(N(Cc2cc3cc(OC)ccc3[nH]c2=O)C(=O)c2cccnc2)cc1	-3%	-6%	23µM*	0%	-13	16µM*
Cn1c(=O)n(CCOc2ccc(Cl)cc2Cl)c2ccccc21	?	1%	-26%	8%	-7	-18%
CCC(=O)N1CCc2cc(S(=O)(=O)NCCC(=O)N3CCN(c4cccc(OC)c4)CC3)ccc21	2%	100%	13µM*	?	29	?
S=C1NC(c2ccccc2)=CC(c2ccccc2)N1 (configuration not stated)	-6%	-3%	29µM*	?	-12	?
Cc1ccc(C(O)(C(=O)NNc2ccc3ccccc3n2)c2ccc(C)cc2)cc1	?	17%	?	?	20	?
Cc1ccc(-c2cc(C(=O)Nc3cc([N+](=O)[O-])ccc3C)no2)cc1F	nt	nt	-1%	nt	nt	-19%
CCOCN(C(=O)Cn1cnc2cc(C)c(C)cc21)c1c(C)cccc1CC	nt	nt	16µM*	nt	nt	21µM*
COc1cc(=O)n2c(c1C(=O)NCc1ccco1)CCN(Cc1cccc(C(F)(F)F)c1)CC2	nt	nt	-1%	nt	nt	17%[9.04 µM]
SMILES	Chronic BCR inh	SW480 rereplic	DT40 TDP1 no CPT	MCF10A rerep	IL-1B inflam inh	DT40 TDP1 CPT
Cc1ccccc1N1CCN(C2CCCN(C(=O)c3cn4cccc(C)c4n3)C2)CC1 (configuration not stated)	?	-2%	8.2µM*	21%	0	23µM*
CCOC(=O)c1ccc(S(=O)(=O)NNC(=O)Cc2csc(C)n2)cc1	-2%	?	-4%	0%	-3	-3%
COc1cc(/C=N/NC(=O)C(=O)/C=C2\NC(C)(C)Cc3ccccc32)ccc1O	-1%	?	?	?	-53*	?
O=C(Cn1nnc(-c2ccccc2)n1)NCC(=O)Nc1ccc(F)c(F)c1F	0%	-14%	-4%	-4%	50	-4%
CCOC(=O)C1(Cc2ccccc2C)CCCN(C(=O)c2sccc2C)C1 (configuration not stated)	0%	?	?	-22%	1	18µM*
Cc1ccc(-c2noc(C3CCCN(C(=O)c4ccc(Cl)cc4)C3)n2)o1 (configuration not stated)	-20%	-34%	13µM*	16%	?	?
Cc1ccc(CNC(=O)c2cc(NS(=O)(=O)c3ccc(C)cc3)ccn2)cc1	nt	nt	8%	nt	nt	5%
CCOC(=O)c1c(S(=O)(=O)NCC(=O)N(C)Cc2ccccc2)c(C)n(C)c1C	-7%	nt	-13%	nt	nt	-19%
COc1ccc(C(=O)COC(=O)c2sccc2C)cc1OC	0%	-2%	?	-1%	4	4%
Cc1[nH]c2ccc(-c3nnc(SCC(=O)c4ccc(F)cc4)o3)cc2c1C	?	7%	-29%	-14%	-20	?
COC(=O)N1C(=O)[C@](c2ccccc2)(C(C)C)N1C(=O)OC	?	0%	?	?	-92*	?
CO/N=C/CC(=O)c1ccc([N+](=O)[O-])c(CS(=O)(=O)c2ccc(Cl)cc2)c1	4%	0%	?	-16%	4	?
CCOc1nc(C)cc(C)c1S(=O)(=O)c1cccc(C)c1	2%	nt	nt	nt	nt	nt
CCN(CC)CCOC(=O)c1ccc(NC(=O)c2nn(C)c3c2COc2ccccc2-3)cc1	nt	nt	3.3µM*	nt	nt	4.1µM*
O=C(NCc1ccccc1)c1ccc(C(=O)NCc2ccccc2)cc1	nt	-5%	3%	-2%	0	-4%
